Results from PubChem BioAssay AID1159580 (chemical genetic matrix, 2015).
Screen size: about 5,500 compounds; about 2,000 (36%) were called active. Inconclusive results (about 18%) are left out. Cut-off read from the data, not from the text of the source: active = normalized growth mostly below about 0.91 (no sharp cut-off); inconclusive = no clear call, values can overlap the other calls; inactive = mostly above about 0.92. The list shows a part of the results.

Assay: chemical genetic growth profiling, strain panel (AID 1159580);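 note: tested at 20 µM; growth read once vehicle control cultures reached saturation at 30 °C; 1 = growth at the plate median or of vehicle wells; lower values mean less growth of the strain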
Conditions: S. cerevisiae deletion strains, growth OD
[1] = locus YAR019C, strain CDC15, stronger effect = lower value
[2] = locus YBL105C, strain PKC1, stronger effect = lower value
[3] = locus YBR135W, strain CKS1, stronger effect = lower value
[4] = locus YBR136W, strain MEC1, stronger effect = lower value
[5] = locus YBR160W, strain CDC28, stronger effect = lower value
[6] = locus YDL017W, strain CDC7, stronger effect = lower value
[7] = locus YDL028C, strain MPS1, stronger effect = lower value
[8] = locus YDL101C, strain DUN1, stronger effect = lower value
[9] = locus YDL108W, strain KIN28, stronger effect = lower value
[10] = locus YDL132W, strain cdc53, stronger effect = lower value
[11] = locus YDL214C, strain PRR2, stronger effect = lower value
[12] = locus YDR052C, strain DBF4, stronger effect = lower value
[13] = locus YDR054C, strain cdc34, stronger effect = lower value
[14] = locus YDR226W, strain ADK1, stronger effect = lower value
[15] = locus YDR477W, strain SNF1, stronger effect = lower value
[16] = locus YER123W, strain YCK3, stronger effect = lower value
[17] = locus YER133W, strain GLC7, stronger effect = lower value
[18] = locus YFL009W, strain cdc4, stronger effect = lower value
[19] = locus YFL029C, strain CAK1, stronger effect = lower value
[20] = locus YFR003C, strain YPI1, stronger effect = lower value
[21] = locus YFR019W, strain FAB1, stronger effect = lower value
[22] = locus YFR028C, strain CDC14, stronger effect = lower value
[23] = locus YGR040W, strain KSS1, stronger effect = lower value
[24] = locus YGR052W, strain FMP48, stronger effect = lower value
[25] = locus YGR092W, strain DBF2, stronger effect = lower value
[26] = locus YHR030C, strain SLT2, stronger effect = lower value
[27] = locus YHR079C, strain IRE1, stronger effect = lower value
[28] = locus YHR082C, strain KSP1, stronger effect = lower value
[29] = locus YHR205W, strain SCH9, stronger effect = lower value
[30] = locus YIL147C, strain SLN1, stronger effect = lower value
[31] = locus YJL095W, strain BCK1, stronger effect = lower value
[32] = locus YJL128C, strain PBS2, stronger effect = lower value
[33] = locus YJL157C, strain FAR1, stronger effect = lower value
[34] = locus YJR016C, strain ILV3, stronger effect = lower value
[35] = locus YJR066W, strain TOR1 (second series), stronger effect = lower value
[36] = locus YJR066W, strain TOR1, stronger effect = lower value
[37] = locus YKL048C, strain ELM1, stronger effect = lower value
[38] = locus YKL067W, strain YNK1, stronger effect = lower value
[39] = locus YKL101W, strain HSL1, stronger effect = lower value
[40] = locus YKL193C, strain SDS22, stronger effect = lower value
[41] = locus YKL203C, strain TOR2, stronger effect = lower value
[42] = locus YLR113W, strain HOG1, stronger effect = lower value
[43] = locus YLR133W, strain CKI1, stronger effect = lower value
[44] = locus YLR403W, strain SFP1, stronger effect = lower value
[45] = locus YML070W, strain DAK1, stronger effect = lower value
[46] = locus YMR001C, strain CDC5, stronger effect = lower value
[47] = locus YMR205C, strain PFK2 (second series), stronger effect = lower value
[48] = locus YMR277W, strain FCP1, stronger effect = lower value
[49] = locus YNL006W, strain LST8, stronger effect = lower value
[50] = locus YNL020C, strain ARK1, stronger effect = lower value
[51] = locus YNL161W, strain CBK1, stronger effect = lower value
[52] = locus YNL183C, strain NPR1, stronger effect = lower value
[53] = locus YNL207W, strain RIO2, stronger effect = lower value
[54] = locus YNL222W, strain SSU72, stronger effect = lower value
[55] = locus YNL307C, strain MCK1 (second series), stronger effect = lower value
[56] = locus YOL078W, strain AVO1, stronger effect = lower value
[57] = locus YOL136C, strain PFK27, stronger effect = lower value
[58] = locus YOR061W, strain CKA2, stronger effect = lower value
[59] = locus YOR119C, strain RIO1, stronger effect = lower value
[60] = locus YOR231W, strain MKK1, stronger effect = lower value
[61] = locus YOR329C, strain SCD5, stronger effect = lower value
[62] = locus YPL031C, strain PHO85, stronger effect = lower value
[63] = locus YPL153C, strain RAD53, stronger effect = lower value
[64] = locus YPL204W, strain HRR25, stronger effect = lower value
[65] = locus YPL209C, strain IPL1, stronger effect = lower value
[66] = locus YPL256C, strain CLN2, stronger effect = lower value
[67] = locus YPR025C, strain CCL1, stronger effect = lower value
[68] = locus YPR106W, strain ISR1, stronger effect = lower value
[69] = locus YPR111W, strain DBF20, stronger effect = lower value
[70] = strain NNK1, stronger effect = lower value
[71] = strain TSCII, stronger effect = lower value
[72] = locus YAL013W, strain DEP1, stronger effect = lower value
[73] = locus YDR150W, strain NUM1, stronger effect = lower value
[74] = locus YMR263W, strain SAP30, stronger effect = lower value
[75] = locus YNL128W, strain TEP1, stronger effect = lower value
[76] = locus YNL153C, strain GIM3, stronger effect = lower value
[77] = locus YPL241C, strain CIN2, stronger effect = lower value

Measured: normalized growth

CC1C/C(=N/Nc2ccc(Br)cc2)c2cc(Cl)ccc2S1(=O)=O (centres undefined)
active: [21] 0.732 | [25] 0.397 | [26] 0.462 | [58] 0.507
inactive: [1] 1.01 | [2] 0.996 | [3] 0.989 | [4] 0.999 | [5] 0.995 | [6] 0.997 | [7] 1 | [8] 0.988 | [9] 0.992 | [10] 0.986 | [11] 0.888 | [12] 0.998 | [13] 1 | [14] 0.986 | [15] 0.895 | [16] 0.82 | [17] 0.895 | [18] 0.991 | [19] 0.992 | [20] 0.998 | [22] 0.991 | [23] 0.893 | [24] 0.93 | [27] 0.647 | [28] 0.793 | [29] 0.728 | [30] 1 | [31] 0.8 | [32] 1 | [33] 0.801 | [34] 0.99 | [35] 0.783 | [36] 0.804 | [37] 0.906 | [38] 0.911 | [39] 0.9 | [40] 0.98 | [41] 0.92 | [42] 0.885 | [43] 0.848 | [44] 0.763 | [45] 0.841 | [46] 0.995 | [47] 0.903 | [48] 0.982 | [49] 0.984 | [50] 0.837 | [51] 0.987 | [52] 0.908 | [53] 0.992 | [54] 0.986 | [55] 0.667 | [56] 0.99 | [57] 0.8 | [59] 0.839 | [60] 0.879 | [61] 0.998 | [62] 0.868 | [63] 0.854 | [64] 0.855 | [65] 0.988 | [66] 0.879 | [67] 0.995 | [68] 0.998 | [69] 0.992 | [70] 0.994 | [71] 0.994

CC1C/C(=N/Nc2ccc(Br)cc2)c2cc(Cl)ccc2S1 (centres undefined)
inactive: [14] 0.931 | [69] 0.9
active: [1] 0.535 | [2] 0.485 | [3] 0.429 | [4] 0.497 | [5] 0.58 | [6] 0.525 | [7] 0.396 | [8] 0.458 | [9] 0.598 | [10] 0.546 | [11] 0.161 | [12] 0.703 | [13] 0.333 | [15] 0.146 | [16] 0.166 | [17] 0.213 | [18] 0.434 | [19] 0.404 | [20] 0.433 | [21] 0.124 | [23] 0.187 | [24] 0.215 | [25] 0.125 | [26] 0.193 | [27] 0.192 | [28] 0.277 | [29] 0.0907 | [30] 0.409 | [31] 0.15 | [32] 0.318 | [33] 0.168 | [34] 0.343 | [35] 0.117 | [36] 0.224 | [37] 0.198 | [38] 0.185 | [39] 0.187 | [40] 0.498 | [41] 0.182 | [42] 0.235 | [43] 0.128 | [44] 0.0605 | [45] 0.151 | [46] 0.644 | [47] 0.163 | [48] 0.519 | [49] 0.265 | [50] 0.141 | [51] 0.383 | [52] 0.194 | [53] 0.624 | [54] 0.369 | [55] 0.114 | [56] 0.529 | [57] 0.158 | [58] 0.12 | [59] 0.158 | [60] 0.187 | [61] 0.303 | [62] 0.147 | [63] 0.126 | [64] 0.131 | [65] 0.385 | [66] 0.208 | [67] 0.41 | [70] 0.545 | [71] 0.644

Cc1nc2n(c(=O)c1CCN1CCC(c3noc4cc(F)ccc34)CC1)CCCC2
inactive: [72] 0.998 | locus YAL040C, strain CLN3, stronger effect = lower value 1.02 | locus YCL061C, strain MRC1 (second series), stronger effect = lower value 1.01 | [73] 1 | locus YDR363W, strain ESC2, stronger effect = lower value 0.988 | locus YER002W, strain NOP16, stronger effect = lower value 1 | locus YGR229C, strain SMI1, stronger effect = lower value 1 | [74] 1 | locus YMR307W, strain GAS1, stronger effect = lower value 1.02 | [75] 1.03 | [76] 1.01 | locus YNL175C, strain NOP13, stronger effect = lower value 1.01 | locus YNL197C, strain WHI3, stronger effect = lower value 1.01 | locus YNL224C, strain SQS1, stronger effect = lower value 1 | locus YOR083W, strain WHI5 (second series), stronger effect = lower value 1 | [77] 1

Cc1cc(CN2CC(C)OC(C)C2)cc(C)c1O (centres undefined)
inactive: [72] 1.01 | locus YBR229C, strain ROT2, stronger effect = lower value 1.01 | [8] 1.09 | [73] 1.08 | locus YEL061C, strain CIN8, stronger effect = lower value 0.997 | locus YGR078C, strain PAC10, stronger effect = lower value 1.02 | [26] 1.03 | locus YHR087W, strain rtc3, stronger effect = lower value 0.976 | locus YJR043C, strain POL32, stronger effect = lower value 1.03 | locus YJR075W, strain HOC1, stronger effect = lower value 1 | locus YKL190W, strain CNB1, stronger effect = lower value 0.974 | locus YLR039C, strain RIC1, stronger effect = lower value 1.05 | locus YLR058C, strain SHM2 (second series), stronger effect = lower value 0.991 | locus YLR085C, strain ARP6, stronger effect = lower value 1.03 | locus YLR262C, strain YPT6, stronger effect = lower value 0.954 | locus YML094W, strain GIM5, stronger effect = lower value 0.996 | locus YMR219W, strain ESC1, stronger effect = lower value 0.997 | [74] 1.05 | [75] 0.988 | [76] 1.04 | locus YNL298W, strain CLA4 (second series), stronger effect = lower value 1.02 | locus YNL322C, strain KRE1, stronger effect = lower value 0.994 | locus YNR030W, strain Alg12, stronger effect = lower value 0.992 | locus YOL006C, strain TOP1, stronger effect = lower value 0.975 | locus YPL055C, strain LGE1, stronger effect = lower value 1.01 | [77] 1.03 | locus YPR135W, strain CTF4, stronger effect = lower value 1.04

O=C(Nc1ccc(Cl)cc1)O/N=C\c1ccn(-c2ccccc2)n1
active: [26] 0.611 | [29] 0.559 | [35] 0.605 | [42] 0.6 | [66] 0.662
inactive: [1] 0.958 | [2] 0.963 | [3] 0.95 | [4] 0.937 | [5] 0.962 | [6] 0.971 | [7] 0.955 | [8] 0.975 | [9] 0.941 | [10] 0.954 | [11] 0.8 | [12] 0.982 | [13] 0.952 | [14] 0.965 | [15] 0.859 | [16] 0.811 | [17] 0.882 | [18] 0.961 | [19] 0.955 | [20] 0.96 | [21] 0.956 | [22] 0.953 | [23] 0.876 | [24] 0.845 | [25] 0.775 | [27] 0.654 | [28] 0.835 | [30] 0.953 | [31] 0.738 | [32] 0.877 | [33] 0.857 | [34] 0.961 | [36] 0.834 | [37] 0.886 | [38] 0.82 | [39] 0.798 | [40] 0.948 | [41] 0.947 | [43] 0.829 | [44] 0.87 | [45] 0.804 | [46] 0.95 | [47] 0.779 | [48] 0.948 | [49] 0.954 | [50] 0.782 | [51] 0.97 | [52] 0.732 | [53] 0.954 | [54] 0.946 | [55] 0.785 | [56] 0.956 | [57] 0.797 | [58] 0.875 | [59] 0.929 | [60] 0.688 | [61] 0.954 | [62] 0.851 | [63] 0.885 | [64] 0.869 | [65] 0.959 | [67] 0.953 | [68] 0.937 | [69] 0.929 | [70] 0.903 | [71] 0.95
